Growth data for 40 compounds are collected here from PubChem BioAssay (NCI).

Molecules are shown by their SMILES. About 83,000 compounds went through this panel and 20% of them were active in at least one assay; those are over-represented in the sample as a whole.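 In brief: 96-well plates, 48 h treatment, single concentration, percent growth endpoint.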 Values without a mark were called inactive. The source made the active and inactive calls.

The assay concerns MCF7 breast. Description: NCI-60 one-dose screen, 48 h (100 = growth as untreated, 0 = no growth, -100 = all killed). As to conditions: 10 µM. Here is the method: Growth inhibition of the MCF7 human tumor cell line is measured as a screen for anti-cancer activity. Cells are grown in 96 well plates and exposed to the test compound for 48 hours. Compounds are tested at a single concentration, which is 10^-5 M for most compounds. The reported endpoint is percent growth (GI% or GIPRCNT), where numbers from 0 - 100% represent growth inhibition, and numbers from -100% - 0 represent cell death. For example, a value of 40 represents 60% growth inhibition. A value of 0 means no net growth occurred over the course of the experiment. A value of -40 indicates 40% of cells at the beginning of the experiment died by the end of the experiment. A value of -100 means all cells are dead at the end of the experiment.
NCI-60 Human Tumor Cell Lines Screen was performed using the standard one-dose NCI protocol, which is described in more detail at https://dtp.cancer.gov/discovery_development/nci-60/default.htm.
Compounds with GIPRCNT values below 10 were considered active. Activity score was based on GIPRCNT using the following formula: […]
Score is 0 for GIPRCNT values of 100 or above, 50 for GIPRCNT values of 0, and 100 for GIPRCNT values of -100.
Take `N#Cc1c(-c2ccc(F)cc2)nc(SCc2ccc([N+](=O)[O-])cc2)nc1N1CCOCC1`: the growth is 58.5%.

On to `CC(=C(c1ccc(OCCN2CCCCC2)cc1)c1ccc(OCCN2CCCCC2)cc1)c1ccccc1`, for which the growth was -48.3% (active). As to `O=c1c2ccccc2nc(COc2ccccc2)n1/N=C/c1ccc(F)cc1`, the growth is 80.4%. Under `CCCn1c(=O)c2[nH]c(-c3ccc(OCc4nc5ccc(F)cc5[nH]4)cc3)nc2n(CCC)c1=O` stands 8.76% (active). Under `O=c1oc2ccc(-c3ccc(F)cc3F)cc2c(=O)n1-c1ccc(F)c(Cl)c1` stands -17.2% (active).

Turning to `Cc1ccc([N+](=O)[O-])c(C(=O)Nc2ccc(-c3ccc4c(c3)NC(=O)/C4=C\c3ccc[nH]3)cc2)c1`, the growth is -47.7% (active). Consider `N#Cc1c(-c2ccc(F)cc2)nc(SCc2ccc(F)cc2)nc1N1CCOCC1`, for which the growth was 63.7%. The same measure for `O=c1cc(-c2ccccc2)oc2cc(OCCCCNCc3ccccc3)cc(O)c12`: -64.1% (active); for `COc1cc2c3c(n(CCCN4CCOCC4)c(=O)c2cc1OC)-c1nc2c(cc1C3=O)OCO2`: 14%; for `O=C(Nc1cccc(C(F)(F)F)c1)c1cncc(C#Cc2cnc3cccnn23)c1`: 8.36% (active). Consider `COc1cc(NC(=O)c2cc(-c3ccc(F)cc3F)ccc2O)cc(OC)c1OC`, for which the growth was 38.9%. For the compound `C#CCNC(=O)[C@]12CCC(C)(C)C[C@H]1C1=CC[C@@H]3[C@@](C)(CCC#N)[C@H](C(=C)C)CC[C@@]3(C)[C@]1(C)CC2`, the growth is 34%. For `Cc1ccn2c(C(=O)c3ccccc3)cc(-c3cc(-c4ccc(N(C)C)cc4)c(C#N)c(N)n3)c2c1`, the growth was 54.3%.

Consider `N#Cc1ccc(-c2nn(-c3ccc(C(=O)O)cc3)cc2CNc2cc(Cl)cc(Cl)c2)cc1`, for which the growth is 27.3%. The same measure for `COC1=C[C@]23CCC(=O)N2CCc2cc4c(cc2[C@@H]3[C@@H]1OC(=O)CCCC(C)C)OCO4`: 1.77% (active); for `COc1ccc2[nH]c(=O)c(CSc3nccc(-c4ccc(Cl)cc4)n3)cc2c1`: 7.81% (active); for `CONC[C@]1(C)C=C2C(=O)[C@](C)(O)C3(CC3)C(C)=C2[C@H]1O`: -36.3% (active). Under `O=C(c1ccccc1)n1ccc(-c2cc3cc(Br)ccc3oc2=O)n1` stands -8.53% (active). With `O=C(c1ccc(Cl)cc1)C1[C@H](c2ccc(Br)cc2)[C@@H](c2ccccc2)NC12C(=O)Nc1ccccc12` (stereo not given in full), the growth was -4.24% (active). For the compound `CN1CCN(Cc2ccc(C(=O)Nc3cccc(Nc4ccc5cc(O)ccc5n4)c3)cc2C(F)(F)F)CC1`, the growth is -78.4% (active). On to `COC(=O)CC1CC1C1Cc2c(nc(N(C)S(C)(=O)=O)nc2C(C)C)-c2ccc(F)cc21` (stereo not given), for which the growth was 67.1%. For `Cc1ccc(/C=C/C(=O)c2ccc(S(=O)(=O)NCCNc3nc(Nc4ccc(F)cc4)nc(N(C)C)n3)cc2)cc1`, the growth is -55.8% (active).

Consider `Cc1ccc(C(C)C)cc1NC(=O)c1ccccc1O`, for which the growth is 40.2%. The same measure for `O=C(CNc1nc(-c2ccccc2)cs1)Nc1ccc(Br)cc1`: -82.2% (active); for `O=C1Nc2ccc(Cl)cc2/C1=C/c1ccc(OCc2ccc(Br)cc2F)cc1`: 12.1%. Take `CS(=O)(=O)Nc1ccc(-c2ccc3c(c2)ncn3-c2ccc(NC(=O)Nc3ccc(Cl)c(C(F)(F)F)c3)cc2)cc1`: the growth is -77.8% (active). The same measure for `CCOC(=O)C1=C(N)N(c2ccccc2)C2=C(C(=O)CC(C)(C)C2)C1c1ccccc1OC` (stereo not given): 89.7%; for `COc1cc(/C=C/C(=O)c2ccc(NC(=O)CN3C(=O)NC(C)(c4ccccc4)C3=O)cc2)cc(OC)c1OC` (stereo not given): 2.86% (active). `CN1CCN(c2ccc(C(=O)/C=C/c3cc(Br)ccc3F)cc2)CC1`: the growth is 2.37% (active).

For the compound `CN1CCc2c(sc3ncnc(N/N=C/c4ccc5ccccc5c4)c23)C1`, the growth was 20.7%. Under `COc1ccc(C(=O)/C=C/c2cc(F)cc(C(F)(F)F)c2)cc1S(N)(=O)=O` stands -90.6% (active). On to `O=C(CNc1nc(-c2ccccc2)cs1)Nc1ccc(Cl)cc1`, for which the growth was -85.5% (active). Turning to `CCCCCCCCCCCCCCCCCCCC(=O)NCCc1c[nH]c2ccc(OC(=O)NOCCOCCOCCOCCOCCOCCOCCOCCOCCOCCOCCOCCOCCOCCOCCOCCOCCOCCOCCOCCOCCOCCOC)cc12`, the growth is -12.3% (active).

`CCOC(=O)c1c(CSc2ccccc2)n(C)c2cc(CN(C)C)c(O)c(CN(C)C)c12`: the growth was 3.06% (active). `O=C(Cn1nc(-c2ccccc2)ccc1=O)NNC(=S)NC1CCCCC1`: the growth was 99.4%. Under `CCOP(=O)(OCC)O[C@H]1CCC(=O)[C@@H]2[C@H]1[C@H]1C[C@@H]3[C@@]4(C)CCCC(C)(C(=O)OC)[C@@H]4CC[C@@]23C=C1C(C)C` (stereo not given in full) stands 33.2%.

`N#Cc1ccc(-c2nn(-c3ccc(C(=O)O)cc3)cc2CNc2cccc(Br)c2)cc1`: the growth is 48.2%.

As to `O=C1Nc2ccc(Cl)cc2/C1=C/c1cccc(OCc2ccccn2)c1`, the growth is -0.24% (active). Turning to `COc1ccc([C@H]2C(C(=O)c3ccc(Cl)cc3)C3(N[C@@H]2c2ccccc2)C(=O)Nc2ccc(Br)cc23)cc1` (stereo not given in full), the growth was -7.25% (active).

On to `O=c1[nH]n(C(=S)N/N=C/c2ccc(F)cc2)c(=O)c2ccccc12`, for which the growth was 15.9%.
